Experimental data reported in PubChem BioAssay AID463173 (ICCB-Longwood Screening Facility, Harvard Medical School, 2010).
The whole screen tested about 52,000 compounds, of which about 4,300 (8.3%) were called active. No stated cut-off is given here; in the data, active means survival mostly below about 52% (no sharp cut-off); inactive means mostly above about 56%. The sample as a whole holds a higher share of actives than the screen did.

The molecules below were run on DeltatarO mutant (assay: growth inhibition of S. aureus wild type versus tarO mutant, primary screen, teichoic acid synthesis inhibitors, RN4220, OD600 (AID 463173)). Settings: OD600, 18 h, hits give low values, concentration not given here.

Row | Structure (SMILES) | survival
1 | Cc1ccnc(NS(=O)(=O)c2ccc(N=Cc3c(O)n(C)c(=O)n(C)c3=O)cc2)n1 | 93% (inactive)
2 | Cc1cccc(NC(=O)Cn2cc(C(=O)c3ccccc3)c3ccccc32)c1 | 130% (inactive)
3 | CCOC(=O)c1ccc(NC(=O)c2sc3nc4c(cc3c2N)N2CCC4CC2)cc1 | 68% (inactive)
4 | CCc1nc2ccccc2c(=O)n1-c1cccc(OC)c1 | 91% (inactive)
5 | Cc1cccc(Cn2cccc(C(=O)Nc3nc4ccccc4s3)c2=O)c1 | 122% (inactive)
6 | CN1C2CCC1CC(OC(=O)C1(c3ccccc3)CCCC1)C2 (stereo unspecified) | 116% (inactive)
7 | CSc1nc2ccccc2c(=O)n1-c1ccccc1C | 95% (inactive)
8 | Cc1ccccc1-n1nc(C)c2c1NC(=O)CSC2c1ccc(N(C)C)cc1 (stereo unspecified) | 43% (active)
9 | CCc1ccc(-n2nc(C)c3c2NC(=O)CSC3c2ccc(C(=O)OC)cc2)cc1 (stereo unspecified) | 64% (inactive)
10 | COc1ccc(C(C(=O)NC2CCCCC2)N(CCN2CCOCC2)C(=O)Cc2c[nH]c3ccccc23)cc1OC (stereo unspecified) | 59% (inactive)
11 | N#CC(C#N)=Cc1sc2ccccc2c1Cl | 93% (inactive)
12 | CCCOc1ccc(C2SCC(=O)Nc3c2c(C)nn3-c2cccc(C)c2)cc1OC (stereo unspecified) | 41% (active)
13 | Cc1ccccc1-n1nc(C)c2c1NC(=O)CSC2c1ccccc1C(F)(F)F (stereo unspecified) | 39% (active)
14 | CN1CCN(C(=O)COc2cccc3ccccc23)CC1 | 98% (inactive)
15 | Cc1c(C(c2ccc(O)cc2)c2c(O)c3ccccc3oc2=O)c(=O)n(-c2ccccc2)n1C (stereo unspecified) | 47% (active)
16 | O=C(Cn1cc(C(=O)c2ccccc2)c2ccccc21)Nc1ccc(Br)cc1 | 48% (inactive)
17 | Cc1ccc(-n2c(/C=C/c3cccc(C(F)(F)F)c3)nc3ccccc3c2=O)cc1 | 72% (inactive)
18 | CCOc1ccc(CN(CCc2ccc3c(c2)OCO3)Cc2cccc(OC)c2)cc1 | 44% (inactive)
19 | Cc1ccc(-n2c(/C=C/c3ccccc3)nc3ccccc3c2=O)cc1Cl | 68% (inactive)
20 | CCN(CC)c1ccc(C=C(C#N)C#N)cc1 | 91% (inactive)
21 | Cc1cccc(OC(C)C(=O)NCC2(N(C)C)CCCCC2)c1C (stereo unspecified) | 92% (inactive)
22 | Cc1cccc(-n2c(/C=C/c3ccccc3O)nc3ccccc3c2=O)c1 | 0% (active)
23 | CCCC1=Nc2cc(C(=O)NCCCN(CC)CC)ccc2Sc2ccccc21 | 138% (inactive)
24 | N#Cc1cc2c(nc1SCC(=O)Nc1ccc(C(F)(F)F)cc1)C1CCN2CC1 | 8% (active)
25 | CCCC12CN3CC(CCC)(CN(C1)C3c1ccccn1)C2=O (stereo unspecified) | 84% (inactive)
26 | Cc1cccc(-n2c(-c3ccco3)nc3ccccc3c2=O)c1 | 94% (inactive)

Row | Structure (SMILES) | survival
27 | COc1ccc(OC)c(C(c2c(O)c3ccccc3oc2=O)c2c(C)n(C)n(-c3ccccc3)c2=O)c1 (stereo unspecified) | 56% (inactive)
28 | Cc1cccc(-n2c(CC3C(=O)Nc4ccc(C)cc43)nc3ccccc3c2=O)c1 (stereo unspecified) | 34% (active)
29 | O=C(CCc1nc(C2=CCN(Cc3cccc(Cl)c3)CC2)no1)Nc1ccccc1F | 81% (inactive)
30 | CN(C)C(=O)Oc1cccc2cccnc12 | 76% (inactive)
31 | O=C(COc1ccccc1Cl)N1CCN(CCc2ccncc2)CC1 | 95% (inactive)
32 | O=c1c2ccccc2[nH]c(=S)n1-c1ccccc1 | 90% (inactive)
33 | O=C(Nc1ccc(Cl)cc1C(=O)c1ccccc1)c1cc(Cl)cc(Cl)c1 | 150% (inactive)
34 | CN1C(=O)C(Cc2cccs2)C(=O)N(C)C1=O | 80% (inactive)
35 | O=C(Nc1ccc(Br)cc1C(=O)c1ccccc1Cl)c1ccc(Br)cc1 | 144% (inactive)
36 | O=C(CN1C(=O)CN=C(c2ccccc2)c2ccccc21)Nc1cccc(C(F)(F)F)c1 | 57% (inactive)
37 | N#CC(C#N)=Cc1ccc(Sc2ccccc2)o1 | 72% (inactive)
38 | Cc1ccccc1-n1nc(C)c2c1NC(=O)CSC2c1ccc(Cl)cc1 (stereo unspecified) | 21% (active)
39 | O=c1cccc2n1CC1CC2CN(c2ncnc3c2cnn3-c2ccc(Cl)cc2)C1 (stereo unspecified) | 52% (inactive)
40 | CCCCc1nc2ccccc2c(=O)n1-c1cccc(OC)c1 | 119% (inactive)
41 | O=C(Nc1nc2ccccc2s1)c1cccn(Cc2ccccc2)c1=O | 83% (inactive)
42 | COc1ccc(-n2c(/C=C\c3ccccc3F)nc3ccccc3c2=O)cc1OC | 89% (inactive)
43 | Cc1ccc(-n2c(/C=C/c3ccc(Br)s3)nc3ccccc3c2=O)cc1 | 85% (inactive)
44 | Cc1cccc(-n2c(/C=C/c3c(C)[nH]c4ccccc34)nc3ccccc3c2=O)c1 | 120% (inactive)
45 | Cc1nc2ccccc2c(=O)n1-c1cccc(O)c1 | 96% (inactive)
46 | Cc1ccc(C(C)(C)C)c(OCC(=O)Nc2ccc(Cl)cc2C(=O)c2ccccc2)c1 | 66% (inactive)
47 | O=C(COc1cc(Cl)ccc1Cl)Nc1ccc(Cl)cc1C(=O)c1ccccc1 | 69% (inactive)
48 | CC(=O)N(C1=NCCCS1)c1ccc(C)cc1 | 99% (inactive)
49 | Cc1ccc(Cn2cccc(C(=O)Nc3cc([N+](=O)[O-])ccc3C)c2=O)cc1 | 82% (inactive)
50 | COc1ccc(-n2c(/C=C\c3ccccc3F)nc3ccccc3c2=O)c(OC)c1 | 89% (inactive)
51 | O=S1(=O)N(Cc2ccccc2Cl)CCCN1Cc1ccccc1Cl | 10% (active)
52 | CC(=O)NC1CC2CCC(C1)N2 (stereo unspecified) | 98% (inactive)

Row | Structure (SMILES) | survival
53 | COc1ccc(OC)c(NC(=O)Cn2cc(C(=O)c3ccccc3F)c3ccccc32)c1 | 70% (active)
54 | COc1ccc(NC(=O)CCc2nc(C3=CCN(Cc4cccc(C)c4)CC3)no2)c(OC)c1 | 91% (inactive)
55 | CC(C)Cc1nc2cccnc2n1C1CCNCC1 | 120% (inactive)
56 | O=c1cccc2n1CC1CC2CN(c2nc(Cl)nc(Cl)n2)C1 (stereo unspecified) | 80% (inactive)
57 | COc1ccc(NC(=O)CN2C(=O)CN=C(c3ccccc3)c3ccccc32)c(OC)c1 | 99% (inactive)
58 | Cc1ccc(-n2c(/C=C/c3ccccc3)nc3ccccc3c2=O)cc1C | 78% (inactive)
59 | COc1ccc(-c2nc(CN3C(=O)CN=C(c4ccccc4)c4ccccc43)c(C)o2)cc1 | 84% (inactive)
60 | CC(C)c1ccc(OCC(=O)N2CCN(CCc3ccncc3)CC2)cc1 | 44% (active)
61 | CC(C)OC12Oc3ccccc3C=C1N1CCC2CC1 (stereo unspecified) | 80% (inactive)
62 | Cc1cccc(-n2nc(C)c3c2NC(=O)CSC3c2ccccc2Cl)c1 (stereo unspecified) | 43% (active)
63 | CCCCCn1c(=O)c(C(=O)Nc2ccccc2S(N)(=O)=O)c(O)c2ccccc21 | 0% (active)
64 | Cc1ccc(OCC(=O)N2CCN(CCc3ccncc3)CC2)cc1 | 86% (inactive)
65 | C=CCN1C(=O)CN=C(c2cccs2)c2c1sc1c2CCC1 | 92% (inactive)
66 | CCN(CC)C(=O)c1ccc(NC(=O)Cn2nc(-c3ccc(C)cc3)c3ccccc3c2=O)cc1 | 50% (inactive)
67 | Cc1ccc(NC(=O)N(Cc2ccc3c(c2)OCO3)C2CCN(Cc3ccccc3)CC2)cc1F | 87% (inactive)
68 | CCOC(=O)c1ccc(NC(=O)c2cccn(Cc3ccccc3F)c2=O)cc1 | 86% (inactive)
69 | CC(=O)Nc1c(O)[nH]c(=S)[nH]c1=O | 103% (inactive)
70 | CCc1cccc(NC(=O)CN2C(=O)CN=C(c3ccccc3F)c3cc(Cl)ccc32)c1 | 94% (inactive)
71 | Nc1c(C(=O)Nc2ccc(OC(F)(F)F)cc2)sc2nc3c(cc12)N1CCC3CC1 | 99% (inactive)
72 | CCCCC12CN3CC(C)(CN(C1)C3c1ccccn1)C2=O (stereo unspecified) | 79% (inactive)
73 | CCc1ccc(NC(=O)c2cccn(Cc3cccc([N+](=O)[O-])c3)c2=O)cc1 | 89% (inactive)
74 | COc1ccc(N=C2SCCCN2C)cc1 | 99% (inactive)
75 | CC1(C)CC(NC(=O)CN2CCCC2=O)CC(C)(C)N1 | 79% (inactive)
76 | COc1cccc(/C=C/c2nc3ccccc3c(=O)n2-c2ccc(Cl)cc2)c1OC | 88% (inactive)
